Source: PubChem BioAssay
Hits are enriched below; roughly 28% of the tested compounds scored in any of these assays.
CYP2C9 activ: human CYP2C9 activators, primary screen, biochemical, luminescence; Cytochrome P450 2C9 (Homo sapiens), P11712; recombinant CYP2C9, luciferin-H conversion; active compounds read high; factor 1 = untreated enzyme, 0 = blocked; activation factor at 5 µM; 96,000 compounds, 1.4% hits;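 active = activation factor of 2 or more for CYP2C9 at a 5 µM dose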;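 also: 0 = sulfaphenazole-blocked wells and 1 = vehicle-only wells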
Target sequence (P11712 whole entry, looked up): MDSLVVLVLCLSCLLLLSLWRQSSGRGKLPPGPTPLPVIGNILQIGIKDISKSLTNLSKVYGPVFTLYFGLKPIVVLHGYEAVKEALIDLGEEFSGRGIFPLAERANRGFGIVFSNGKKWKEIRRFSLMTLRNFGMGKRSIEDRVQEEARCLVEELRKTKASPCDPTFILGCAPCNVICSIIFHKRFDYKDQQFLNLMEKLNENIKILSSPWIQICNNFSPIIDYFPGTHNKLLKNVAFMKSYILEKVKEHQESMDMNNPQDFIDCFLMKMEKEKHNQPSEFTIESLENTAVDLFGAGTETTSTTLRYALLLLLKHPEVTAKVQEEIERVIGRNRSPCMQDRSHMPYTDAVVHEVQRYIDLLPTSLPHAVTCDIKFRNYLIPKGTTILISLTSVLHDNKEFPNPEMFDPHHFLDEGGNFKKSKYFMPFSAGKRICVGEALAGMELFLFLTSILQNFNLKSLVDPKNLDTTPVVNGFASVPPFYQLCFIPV
CYP2C19 inhib: blockers of cytochrome P450 2C19 activity – biochemical, luminescence, ADME assay, primary screen; AID 778, 2007; CYP2C19 Supersomes, luciferin-H EGE luminescence, 30 min; inhibition, % at 5 µM; P33261; 96,000 compounds, 21% hits;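 active = CYP2C19 inhibition above a set limit at 5 µM in the primary screen, cut at about 50% in these data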;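 also: plate controls were negative control wells for no effect and 2.5 mM tranylcypromine positive control for full effect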
CYP2C9 inhib: blockers of cytochrome P450 2C9 activity – biochemical, luminescence, ADME assay, primary screen | P11712 | CYP2C9 Supersomes, luciferin-H conversion | inhibition, % at 5 µM | 96,000 compounds, 20% hits | AID 777, 2007;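 active = blocking of liver enzyme CYP2C9 beyond about 50% at 5 µM, limit read from the data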
Plk1 PBD FP: Plk1 polo box domain binding inhibitors, primary screen, biochemical, fluorescence polarization; Serine/threonine-protein kinase PLK1 (Homo sapiens), P53350; Plk1 PBD phosphopeptide binding; inhibition, %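 (tested at about 20 µM)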; 97,000 compounds, 0.13% hits; AID 693, 2007; in the data active = inhibition above about 34%, passing the limit was not always enough
PLK1 inh: human PLK1 kinase inhibitors, primary screen, biochemical, TR-FRET | recombinant PLK1 kinase, TR-FRET peptide phosphorylation | inhibition, % at 10 µM | 97,000 compounds, 0.53% hits | AID 619, 2007;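 active = inhibition of 50% or more in the single-concentration screen; inactive = inhibition below 50%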;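 also: 0% = DMSO max control and 100% = H-89 dihydrochloride min control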
CYP2C19 activ: human CYP2C19 activators, primary screen, biochemical, luminescence. Cytochrome P450 2C19 (Homo sapiens), P33261. recombinant CYP2C19, luciferin-H EGE luminescence; active compounds read high; 0 = fully inhibited enzyme, 1 = untreated enzyme. AID 1025, 2008. activation factor at 5 µM. 96,000 tested, under 10 active;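 active = activation factor of at least 2 at 5 µM in the primary screen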;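 also: 0 = wells with 2.5 mM tranylcypromine and 1 = vehicle-only wells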
* = called active by the depositor; . = not tested or not shown.

SMILES | CYP2C9 activ | CYP2C19 inhib | CYP2C9 inhib | Plk1 PBD FP | PLK1 inh | CYP2C19 activ
O=C(CSCc1ccccc1Cl)NN=C1CCCCCC1 | 0.9 | 63.4* | 12.2 | -29.4 | 0.2 | 0.4
CC1(C)NC(=O)N(CCCCOc2ccc3c(c2)CCC3)C1=O | 0.7 | 78.3* | 32.9 | . | . | 0.2
COc1ccccc1C(=O)NC(=Nc1nc2ccccc2o1)NC(=O)c1ccccc1OC | 0.3 | 65.4* | 73.2* | -31.3 | 0.6 | 0.3
CCOC(=O)C1CCN(S(=O)(=O)c2cccc(-c3cn4cccc(C)c4n3)c2)CC1 | 0.4 | 52.9* | 64.3* | -9.2 | -11.3 | 0.5
CCOc1ccccc1N1CCN(Cc2ccc(OC)c(OC)c2OC)CC1 | . | . | . | 1.3 | -15.4 | .
COCCN(Cc1cc2cc(C)ccc2nc1Cl)C(=O)Nc1ccccc1C | 0.9 | -2.2 | 12.1 | -15.3 | -19.3 | 1
CCCn1c(N2CCN(CC(=O)c3c(C)n(C)c4ccccc34)CC2)nc2c1c(=O)[nH]c(=O)n2C | 0.8 | 21.7 | 19.7 | 0.5 | -2.0 | 0.8
O=C(CN1CCC(n2nnc3cc(C(F)(F)F)ccc32)CC1)N1CCc2ccccc21 | 1.9 | 10.7 | -86.4 | -4.0 | -11.5 | 0.9
CCn1c(=O)c2cc(C(=O)Nc3cc(C)on3)sc2c2ccccc21 | 2.1* | -4.4 | -113.4 | -9.2 | -42.9 | 1
Cn1c(NCC(O)CO)nc2c1c(=O)n(Cc1ccc(Cl)c(Cl)c1)c(=O)n2C (stereo not given) | 0.7 | 15.1 | 27.9 | 7.0 | -11.5 | 0.8
CCc1c(C)c(C#N)c2nc3ccccc3n2c1NCc1ccco1 | 0.3 | 41.7 | 70.7* | 11.7 | -15.2 | 0.6
COc1ccccc1C(=O)O/N=C(\N)c1ccc(Cl)cc1 | 3* | -0.2 | -199.3 | 36.8 | -9.2 | 1
CCOc1ccccc1NC(=O)N1CCC(c2nc3ccccc3[nH]2)CC1 | 1.5 | 63.4* | -47.4 | -2.4 | -9.4 | 0.4
O=S(=O)(c1ccccc1)c1ccc(NCc2ccco2)cc1 | 1.6 | 67.0* | -60.7 | . | . | 0.3
COC(=O)c1sccc1NC(=O)CSc1nnnn1-c1ccccc1C | 1.5 | -9.6 | -45.9 | 16.9 | -0.8 | 1.1
CCOC(=O)c1ccc(NC(=O)CNC(=O)C2CCCCC2)cc1 | 0.5 | 26.9 | 53.8* | 14.7 | 3.7 | 0.7
OC(c1ccc(Cl)cc1)C(O)c1nc2ccccc2[nH]1 (stereo not given) | 1 | 77.0* | 1.3 | -1.4 | -10.2 | 0.2
O=C(CSCc1ccc(Cl)cc1)Nc1cccc(C(=O)Nc2ccccc2C(=O)O)c1 | 0 | 34.0 | 97.5* | 1.1 | -2.4 | 0.7
COc1ccc(-c2nn(C)c(=O)c3ccccc23)cc1NC(=O)Cn1nc(-c2ccccc2)c2ccccc2c1=O | 0.3 | 44.8 | 72.3* | 5.9 | -2.4 | 0.6
CN(C)C(CNC(=O)NC1CCCCC1)c1cccnc1 (stereo not given) | 1 | -1.4 | -2.9 | 32.2 | -14.3 | 1
COC(=O)c1ccc(OC)c(CSc2nnc(COc3ccc(Cl)cc3)o2)c1 | 0.1 | 75.9* | 88.0* | 8.1 | -10.9 | 0.2
N/C(=N\OC(=O)c1ccc(Cl)cc1)c1ccccn1 | 0.7 | 2.4 | 33.7 | -12.4 | -10.5 | 1
CC(C)CN1C(=O)NC(NC(=O)c2ccco2)(C(F)(F)F)C1=O (stereo not given) | 0.8 | 55.5* | 16.2 | 0.7 | -2.0 | 0.4
CCOC(=O)C1CCCN(C(=O)C2CCCN(S(=O)(=O)c3ccc4c(c3)oc(=O)n4C)C2)C1 (stereo not given) | 0.2 | 28.0 | 80.6* | 0.8 | -6.7 | 0.7
O=C(CN1CCCCC1)Nc1ccccc1NC(=O)CN1CCCCC1 | 1.1 | -7.5 | -9.0 | 9.1 | -1.5 | 1.1
SMILES | CYP2C9 activ | CYP2C19 inhib | CYP2C9 inhib | Plk1 PBD FP | PLK1 inh | CYP2C19 activ
O=C(NC1CCN(C(=S)NCc2ccco2)CC1)NC12CC3CC(CC(C3)C1)C2 | 1 | 17.7 | 2.1 | 23.7 | -2.9 | 0.8
COc1ccc(S(=O)(=O)N2CCCC(C(=O)NCc3ccccn3)C2)cc1 (stereo not given) | 2.4* | 14.6 | -138.5 | -8.5 | -12.1 | 0.9
Cc1cnc(C(=O)OCC(=O)N2c3ccccc3NC(=O)C2(C)C)cn1 | 1 | -2.0 | -3.3 | -13.4 | -2.9 | 1
O=C1CC(c2ccco2)Cc2nc(NCC3CCCO3)ncc21 (stereo not given) | 1 | 12.4 | 3.9 | -4.8 | -7.0 | 0.9
CCC(C)Oc1ccccc1C1CC(=O)NC2=C1C(=O)CCC2 (stereo not given) | 1 | 1.5 | -3.6 | -5.6 | -7.2 | 1
N#Cc1nc(COc2ccccc2)oc1N1CCN(c2cccc(Cl)c2)CC1 | 0.2 | 38.5 | 79.7* | 23.1 | -9.0 | 0.6
